Most compounds without a hit are left out; they make up all but 2.6% or so of the library.
aDG glyco up: alpha-DG glycosylation activation; Pro5-aDG cells, alpha-DG glycosylation AlphaScreen (IIH6); 0% Pro5, 100% B10-LARGE cell signal; activation, % at 10 µM; 360,000 compounds, 0.22% hits;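 active means activation of at least 8% versus controls, or a plate z-score of at least 8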;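 further: Pro5 are CHO cells carrying HIG-tagged alpha-DG that lacks glycosylation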
TWEAK-Fn14 inh: blocks TWEAK-Fn14 interaction in a reporter cell assay; inhibition, % at 10 µM; 360,000 compounds, 2% hits; TWEAK-stimulated Fn14 reporter cells, luciferase luminescence, 8 h; in the data active means inhibition above about 50%
LGR2 inh: inhibitors of bursicon-induced Drosophila LGR2 receptor cAMP signaling | HEK293 LGR2, CRE-luciferase, bursicon-stimulated, 4 h | 380,000 compounds, 0.35% hits | inhibition, % at 9.99 µM;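 active means drop in luminescence signal, shown as inhibition above about 50% in the replicate tests, limit read from the data, passing the limit was not always enough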;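 further: agonist challenge used bursicon conditioned medium at about half maximal strength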
TROY NFkB inh: blocks TROY-dependent signaling in reporter cells; Q293 LMP1-TROYcd NF-kB luciferase reporter, 4 h; inhibition, % at 10 µM; 360,000 compounds, 0.98% hits;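 active means compounds whose plate-normalised and pattern-corrected inhibition of the luciferase reporter signal at the single screening dose is 50% or more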
HSP90 refold inh: blocks HSP90-mediated luciferase refolding in reticulocyte lysate. Rabbit reticulocyte lysate, luciferase refolding luminescence, 3 h. inhibition, % at 5.6 µM. 290,000 compounds, 0.91% hits. AID 1789;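 active means inhibition above the screen-wide mean plus 3 SD, computed separately per campaign, cut at about 16% in these data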;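 further: inhibitors lower the luminescence because luciferase stays unfolded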
EBV LMP1 NFkB: inhibitors of Epstein-Barr LMP1-induced NF-kappaB reporter | LMP1-induced NF-kappaB luciferase reporter cells, luminescence | inhibition, % at 12.5 µM | 350,000 compounds, 0.69% hits | AID 504558; in the data active means inhibition above about 41%
Large screens that a line does not name were inactive.

COc1ccc2c(c1)/C(=C/c1cc(OC)c(OC)c(OC)c1)C(=O)N2	TWEAK-Fn14 inh 57 (no result: HSP90 refold inh)
CCN1[C@@H]2Cn3c(ccc(-c4ccccc4OC)c3=O)[C@H]1[C@@H](C(=O)N[C@@H](C)c1ccccc1)[C@@H]2CO	none (no result: aDG glyco up, TWEAK-Fn14 inh, TROY NFkB inh, HSP90 refold inh, EBV LMP1 NFkB)
Cc1ccc(S(=O)(=O)Nc2ccc3c(c2)C(=O)N([C@H](C)CO)C[C@H](C)[C@@H](CN(C)S(=O)(=O)c2ccc(F)cc2)O3)cc1	none (no result: aDG glyco up, TWEAK-Fn14 inh, TROY NFkB inh, HSP90 refold inh, EBV LMP1 NFkB)
COc1ccccc1N(C)S(=O)(=O)c1ccc(C(=O)NCCc2ccc(F)cc2)cc1	TWEAK-Fn14 inh 53
CCn1c2ccccc2c2cc(/C=N/NC(=O)c3cccc(C)c3)ccc21	EBV LMP1 NFkB 87.8 (no result: LGR2 inh)
O=C(C1CCOCC1)N1C[C@@H]2[C@H](c3ccccc31)[C@H](CO)N2C(=O)c1ccccc1	none (no result: aDG glyco up, TWEAK-Fn14 inh, TROY NFkB inh, HSP90 refold inh, EBV LMP1 NFkB)
CC(=O)Nc1ccc(Sc2ncnc3scc(-c4ccccc4)c23)cc1	TWEAK-Fn14 inh 62
CC(C)C#Cc1cnc2c(c1)C(=O)N([C@@H](C)CO)C[C@H](C)[C@@H](CN(C)C(=O)Nc1cccc(F)c1)O2	none (no result: aDG glyco up, TWEAK-Fn14 inh, TROY NFkB inh, HSP90 refold inh, EBV LMP1 NFkB)
CCC(=O)NC(c1ccco1)c1cc(Br)c2cccnc2c1O (stereo not drawn)	none (no result: HSP90 refold inh, EBV LMP1 NFkB)
Cc1ccc(S(=O)(=O)Nc2ccc3c(c2)C(=O)N([C@H](C)CO)C[C@H](C)[C@@H](CN(C)C(=O)Nc2c(C)noc2C)OCCCC[C@H](C)O3)cc1	none (no result: aDG glyco up, TWEAK-Fn14 inh, TROY NFkB inh, HSP90 refold inh, EBV LMP1 NFkB)
COc1ccc2c3c([nH]c2c1)[C@@H](CO)N(C(=O)Nc1ccc(F)cc1)CC31CN(C(=O)Nc2ccc3c(c2)OCO3)C1	none (no result: aDG glyco up, TWEAK-Fn14 inh, TROY NFkB inh, HSP90 refold inh, EBV LMP1 NFkB)
CC(C)NC(=O)Nc1cccc2c1O[C@H](CN(C)Cc1ccc(-c3ccccc3)cc1)[C@@H](C)CN([C@H](C)CO)C2=O	none (no result: aDG glyco up, TWEAK-Fn14 inh, TROY NFkB inh, HSP90 refold inh, EBV LMP1 NFkB)
O=C(CN(c1cccc(Br)c1)S(=O)(=O)c1ccccc1)N/N=C/c1cc([N+](=O)[O-])ccc1O	TROY NFkB inh 52 (no result: HSP90 refold inh)
C=CCC[C@@H](Cc1ccc(F)cc1)C(=O)OC[C@@H](Cc1c[nH]c2ccccc12)NC(=O)[C@H](CC=C)CC(=O)N(CCO)Cc1ccccc1	TWEAK-Fn14 inh 58 (no result: HSP90 refold inh)
CNC(=O)c1cccc(NC(=O)c2cc(-c3ccccc3)nc3c2cnn3C(C)C)c1	none (no result: HSP90 refold inh)
CC(C)Nc1ncnc2ccc(Br)cc12	TWEAK-Fn14 inh 78
COCCN=c1scc(-c2ccc3c(c2)NC(=O)CO3)n1/N=C(\C)c1ccc(O)cc1	none
COC(=O)c1ccc(CSc2nc3c(c(=O)n2-c2ccc(C)cc2)SCC3)o1	EBV LMP1 NFkB 70 (no result: LGR2 inh)
CC(=O)N1[C@@H](CO)[C@@H](c2ccccc2)C12CN(C(=O)c1cnccn1)C2	none (no result: aDG glyco up, TWEAK-Fn14 inh, TROY NFkB inh, HSP90 refold inh, EBV LMP1 NFkB)
N/C(=N\OC(=O)c1ccc(Cl)cc1)c1[nH]ncc1Br	TWEAK-Fn14 inh 64.8, LGR2 inh 60.5
O=C(c1cc2nc(-c3ccco3)cc(C(F)(F)F)n2n1)N1CCN(c2ccccn2)CC1	TWEAK-Fn14 inh 51 (no result: LGR2 inh)
CN(C)S(=O)(=O)c1ccc(Cl)c(C(=O)Nc2nc3ccccc3[nH]2)c1	none
O[C@@H]1[C@@H](O)C=C2CCN3Cc4cc5c(cc4[C@H]1C23)OCO5 (stereo partly drawn)	TWEAK-Fn14 inh 75.0, LGR2 inh 88.2, TROY NFkB inh 67.8 (no result: HSP90 refold inh)
CC1CCCCN1CCCNC(=O)c1ccc2c(c1)NC(=O)CN2C (stereo not drawn)	none (no result: HSP90 refold inh)
CCCN(C)C[C@@H]1Oc2ncc(-c3cccc(F)c3)cc2C(=O)N([C@H](C)CO)C[C@@H]1C	none (no result: aDG glyco up, TWEAK-Fn14 inh, TROY NFkB inh, HSP90 refold inh, EBV LMP1 NFkB)
Cc1ccc(NC(=O)CN(C)CC(=O)Nc2cccc(F)c2)cc1S(=O)(=O)N1CCCCCC1	TWEAK-Fn14 inh 50, TROY NFkB inh 50
CCN(Cc1nc(-c2ccccc2)no1)C(=O)c1ccco1	none
OC(CN1CCN(c2ccccn2)CC1)Cn1c2ccc(Cl)cc2c2cc(Cl)ccc21 (stereo not drawn)	TWEAK-Fn14 inh 52 (no result: LGR2 inh)
O=[N+]([O-])c1cccc(S(=O)(=O)Nc2nc3ccccc3nc2Nc2cccc(S(=O)(=O)N3CCCCC3)c2)c1	TWEAK-Fn14 inh 86, TROY NFkB inh 71
C[C@@H]1CN([C@H](C)CO)C(=O)c2cc(NC(=O)Nc3ccc(C(F)(F)F)cc3)ccc2O[C@H]1CN(C)S(=O)(=O)c1ccccc1	TWEAK-Fn14 inh 55 (no result: HSP90 refold inh)
CCn1ncc(/C=C/C(=O)c2ccccc2)c1C	TWEAK-Fn14 inh 53
OCCC1CN(Cc2cc(F)ccc2-n2cccn2)CCN1C1CCCC1 (stereo not drawn)	TWEAK-Fn14 inh 91
CC(C)(C)NC(=O)c1cccc(NC(=O)c2ccc3c(c2)C(=O)N(C(C)(C)C)C3=O)c1	LGR2 inh 83, TROY NFkB inh 57
COc1ccc(C(=O)Nc2ccccc2C(=O)Nc2ccccc2C(=O)O)cc1	none
CCn1c(/C=C/c2cc(Br)ccc2O)nc2ccccc2c1=O	TWEAK-Fn14 inh 63
O=[N+]([O-])c1cccc(S(=O)(=O)N2CCN(c3ccccn3)CC2)c1	TWEAK-Fn14 inh 60

High-throughput results (PubChem)
